Reference: PubChem BioAssay (EPA / NIEHS)
The source made the active and inactive calls. The calls were made as follows: active = hit-call score of the fitted dose curve at least 0.9, where 1 is the maximum; inactive = score below 0.9.

Key:
Details in all cases: mRNA level, 48 h; actives raise or lower the signal
[1] = read-out: Fatty acid synthase (Homo sapiens) (UniProt P49327); assay: LTEA_HepaRG_FASN: Life Technologies and Expression Analysis (LTEA) Assay for Fatty Acid Synthase (FASN) using HepaRG (AID 2283448);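 as to AC50: differentiated human HepaRG liver cells in serum-free induction medium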
Procedure, shortened: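 Differentiated HepaRG cells in serum-free induction medium exposed 48 h in duplicate to eight half-log concentrations, top 100 uM, 0.5% DMSO. FASN mRNA by qRT-PCR normalised to ACTB, GAPDH, POLR2A; bidirectional fit versus DMSO.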

[2] = read-out: Cyclin D2 (CCND2), CCND2 (gene 894); assay: LTEA_HepaRG_CCND2: Life Technologies and Expression Analysis (LTEA) Assay for Cyclin D2 (CCND2) using HepaRG (AID 2283449);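 also: CCND2 transcript measured by TaqMan qRT-PCR and normalised to three housekeeping genes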
Procedure, shortened: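 Chemicals in 0.5% DMSO, eight half-log concentrations from 100 uM top, were applied in duplicate for 48 h to human HepaRG cells in serum-free induction medium. CCND2 mRNA by TaqMan qRT-PCR, normalised to ACTB/GAPDH/POLR2A; bidirectional fit versus DMSO.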

[3] = read-out: Cyclin Dependent Kinase Inhibitor 1A (CDKN1A), CDKN1A (gene 1026); assay: LTEA_HepaRG_CDKN1A: Life Technologies and Expression Analysis (LTEA) Assay for Cyclin Dependent Kinase Inhibitor 1A (CDKN1A) using HepaRG (AID 2283450)
Procedure, shortened: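 Expression quantified by Fluidigm qRT-PCR with ACTB, GAPDH and POLR2A normalization, fitted bidirectionally against 0.5% DMSO. Cells: HepaRG, plated 48 h then treated 48 h in serum-free induction medium, top concentration 100 uM with half-log dilutions.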

[4] = read-out: Cyclin D1 (CCND1), CCND1 (gene 595); assay: LTEA_HepaRG_CCND1: Life Technologies and Expression Analysis (LTEA) Assay for Cyclin D1 (CCND1) using HepaRG (AID 2283451);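 as to AC50: differentiated human HepaRG liver cells in serum-free induction medium; TaqMan qRT-PCR transcript level normalised to ACTB GAPDH and POLR2A housekeeping genes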
Procedure, shortened: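 Expression of CCND1 was quantified by qRT-PCR on Fluidigm arrays using ACTB, GAPDH and POLR2A as reference genes. HepaRG cultures, plated 48 h beforehand, were dosed for 48 h at up to 100 uM (half-log, 8 points) in 0.5% DMSO.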

[5] = read-out: catalase (CAT), CAT (gene 847); assay: LTEA_HepaRG_CAT: Life Technologies and Expression Analysis (LTEA) Assay for catalase (CAT) using HepaRG (AID 2283452);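 as to AC50: TaqMan qRT-PCR signal normalized to ACTB GAPDH and POLR2A housekeeping genes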
Procedure, shortened: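 HepaRG cells in serum-free induction medium, 0.5% DMSO vehicle, exposed 48 h in duplicate over 8 half-log concentrations from 100 uM. CAT mRNA measured by qRT-PCR, normalized to ACTB, GAPDH, POLR2A; bidirectional fit versus DMSO.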

[6] = read-out: flavin-containing dimethylaniline monooxygenases 3 (FMO3), FMO3 (gene 2328); assay: LTEA_HepaRG_FMO3: Life Technologies and Expression Analysis (LTEA) Assay for flavin-containing dimethylaniline monooxygenases 3 (FMO3) using HepaRG (AID 2283453);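 as to AC50: differentiated human HepaRG liver cells in serum-free induction medium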
Procedure, shortened: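 Differentiated HepaRG cells in serum-free induction medium, exposed 48 h in duplicate to 8 half-log concentrations up to 100 uM in 0.5% DMSO. FMO3 mRNA by qRT-PCR, normalized to ACTB, GAPDH, POLR2A; bidirectional fit vs DMSO.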

[7] = read-out: Cytochrome P450 (CYP1A1), CYP1A1 (gene 1543); assay: LTEA_HepaRG_CYP1A1: Life Technologies and Expression Analysis (LTEA) Assay for Cytochrome P450 (CYP1A1) using HepaRG (AID 2283454)
Procedure, shortened: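 CYP1A1 transcript levels measured by Fluidigm qRT-PCR against three housekeeping genes, 48 h after chemical dosing of human HepaRG cells (highest concentration 100 uM, half-log steps, 0.5% DMSO vehicle). Gain or loss of signal fitted relative to DMSO.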

[8] = read-out: CFLAR gene, CFLAR (gene 8837); assay: LTEA_HepaRG_CFLAR: Life Technologies and Expression Analysis (LTEA) Assay for CFLAR gene using HepaRG (AID 2283455)
Procedure, shortened: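 Differentiated HepaRG cells in serum-free induction medium were exposed 48 h in duplicate to eight half-log concentrations up to 100 uM in 0.5% DMSO; mRNA measured by TaqMan qRT-PCR, normalized to ACTB, GAPDH, POLR2A; bidirectional fitting versus DMSO.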

[9] = read-out: Forkhead box O1 (FOXO1), FOXO1 (gene 2308); assay: LTEA_HepaRG_FOXO1: Life Technologies and Expression Analysis (LTEA) Assay for Forkhead box O1 (FOXO1) using HepaRG (AID 2283456)
Procedure, shortened: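 Differentiated HepaRG cells, in serum-free induction medium with 0.5% DMSO, exposed 48 h in duplicate to 8-point half-log series from 100 uM. FOXO1 mRNA measured by TaqMan qRT-PCR, normalized to ACTB, GAPDH, POLR2A; bidirectional fit versus DMSO.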

Measured: AC50

Sequence of Fatty acid synthase (Homo sapiens) (P49327 whole entry, looked up): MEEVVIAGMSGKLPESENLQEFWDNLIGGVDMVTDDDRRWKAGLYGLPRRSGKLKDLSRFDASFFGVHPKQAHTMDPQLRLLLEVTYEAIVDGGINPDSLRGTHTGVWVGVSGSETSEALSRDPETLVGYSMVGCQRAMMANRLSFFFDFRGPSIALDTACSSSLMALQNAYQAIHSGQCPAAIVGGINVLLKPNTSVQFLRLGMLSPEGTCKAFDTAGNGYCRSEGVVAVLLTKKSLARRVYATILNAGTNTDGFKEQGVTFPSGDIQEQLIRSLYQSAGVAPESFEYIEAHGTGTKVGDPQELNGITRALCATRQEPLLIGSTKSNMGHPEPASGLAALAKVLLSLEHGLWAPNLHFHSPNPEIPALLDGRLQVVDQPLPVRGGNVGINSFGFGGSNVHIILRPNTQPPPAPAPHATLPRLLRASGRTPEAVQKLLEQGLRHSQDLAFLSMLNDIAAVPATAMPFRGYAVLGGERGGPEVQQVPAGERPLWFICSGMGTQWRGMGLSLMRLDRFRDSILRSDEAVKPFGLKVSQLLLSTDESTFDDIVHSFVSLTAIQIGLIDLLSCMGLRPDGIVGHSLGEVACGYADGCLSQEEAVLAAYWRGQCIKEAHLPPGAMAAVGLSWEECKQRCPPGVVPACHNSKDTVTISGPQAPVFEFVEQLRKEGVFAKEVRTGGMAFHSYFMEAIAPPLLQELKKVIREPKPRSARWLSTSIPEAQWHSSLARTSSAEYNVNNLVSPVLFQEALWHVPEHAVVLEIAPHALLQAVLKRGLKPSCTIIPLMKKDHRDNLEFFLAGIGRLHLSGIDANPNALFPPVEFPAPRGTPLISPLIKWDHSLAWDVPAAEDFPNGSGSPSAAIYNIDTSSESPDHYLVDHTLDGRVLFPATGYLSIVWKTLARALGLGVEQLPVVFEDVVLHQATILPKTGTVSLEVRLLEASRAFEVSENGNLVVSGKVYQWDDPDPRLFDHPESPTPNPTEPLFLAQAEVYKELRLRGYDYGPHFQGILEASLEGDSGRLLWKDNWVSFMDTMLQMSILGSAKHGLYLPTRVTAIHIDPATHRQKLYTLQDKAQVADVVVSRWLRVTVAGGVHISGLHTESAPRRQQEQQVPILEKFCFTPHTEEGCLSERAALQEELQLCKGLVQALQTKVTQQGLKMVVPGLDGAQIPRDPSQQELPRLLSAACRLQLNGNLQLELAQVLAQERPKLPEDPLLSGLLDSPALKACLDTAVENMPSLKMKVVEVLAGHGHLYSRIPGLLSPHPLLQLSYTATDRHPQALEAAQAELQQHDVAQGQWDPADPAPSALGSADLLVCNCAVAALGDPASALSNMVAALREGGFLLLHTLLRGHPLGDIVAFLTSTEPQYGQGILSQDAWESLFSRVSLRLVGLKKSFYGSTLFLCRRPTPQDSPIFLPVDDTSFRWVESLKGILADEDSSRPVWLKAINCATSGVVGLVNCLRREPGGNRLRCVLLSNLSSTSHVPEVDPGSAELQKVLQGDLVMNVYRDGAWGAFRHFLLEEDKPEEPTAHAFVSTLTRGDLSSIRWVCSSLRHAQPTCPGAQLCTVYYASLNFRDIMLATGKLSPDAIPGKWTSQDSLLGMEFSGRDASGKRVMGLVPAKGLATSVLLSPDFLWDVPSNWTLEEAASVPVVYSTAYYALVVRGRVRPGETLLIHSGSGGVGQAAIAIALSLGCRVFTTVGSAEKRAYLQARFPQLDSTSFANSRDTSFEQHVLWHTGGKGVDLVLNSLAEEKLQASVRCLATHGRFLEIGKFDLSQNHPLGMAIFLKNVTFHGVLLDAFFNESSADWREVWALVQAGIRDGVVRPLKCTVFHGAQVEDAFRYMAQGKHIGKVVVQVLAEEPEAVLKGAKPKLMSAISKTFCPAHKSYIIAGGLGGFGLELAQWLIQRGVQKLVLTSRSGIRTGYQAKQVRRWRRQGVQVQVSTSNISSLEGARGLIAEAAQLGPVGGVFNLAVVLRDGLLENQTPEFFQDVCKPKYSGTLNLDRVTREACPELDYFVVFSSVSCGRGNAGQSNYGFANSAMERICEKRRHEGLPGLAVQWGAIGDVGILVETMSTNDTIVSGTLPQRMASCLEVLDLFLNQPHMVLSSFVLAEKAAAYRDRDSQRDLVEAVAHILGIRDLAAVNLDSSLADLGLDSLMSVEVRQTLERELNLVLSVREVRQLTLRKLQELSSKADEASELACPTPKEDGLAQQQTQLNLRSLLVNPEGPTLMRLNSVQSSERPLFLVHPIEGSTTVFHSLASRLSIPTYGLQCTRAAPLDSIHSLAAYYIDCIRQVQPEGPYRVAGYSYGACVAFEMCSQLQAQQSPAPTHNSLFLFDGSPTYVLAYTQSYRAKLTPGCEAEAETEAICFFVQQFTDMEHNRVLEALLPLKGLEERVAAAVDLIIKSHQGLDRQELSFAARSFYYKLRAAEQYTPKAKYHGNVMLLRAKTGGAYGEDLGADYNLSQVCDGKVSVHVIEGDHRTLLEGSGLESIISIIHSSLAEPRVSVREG

CCc1nn(C2CCCCC2)c2cc(C3(C#N)CCC(C(=O)O)CC3)ccc12 (stereo unspecified)
inactive: [2]
active: [1] 85.1 µM | [3] 73.2 µM | [4] 19.5 µM | [5] 77.2 µM | [6] 83.7 µM | [7] 14.4 µM | [8] 8.95 µM | [9] 86 µM

CC[C@H](c1ccc(O)cc1)[C@@H](CC)c1ccc(O)cc1
active: [1] 76.2 µM | [2] 62.4 µM | [3] 89.8 µM | [4] 77 µM | [5] 78.4 µM | [6] 79.9 µM | [8] 75.7 µM | [9] 78.5 µM
inactive: [7]

CC(C)(C)c1cc(C(C)(C)C)c(O)c(C(C)(C)C)c1
active: [1] 50 µM
inactive: all other assays above

COCC(C)OCC(C)O (stereo unspecified)
active: [7] 50 µM
inactive: all other assays above

OC1CCC(C2CCCCC2)CC1 (stereo unspecified)
inactive: all assays above

CCCCCCCC(=O)O
not listed: [7]
inactive: all other assays above

c1ccc2c(c1)Cc1ccccc1-2
active: [7] 50 µM
inactive: all other assays above

ClC1=C(Cl)C(Cl)(Cl)C(Cl)=C1Cl
inactive: all assays above

COCC(C)O (stereo unspecified)
inactive: all assays above

NC(=O)N1C(=O)C(C(=O)c2cc(Cl)cs2)c2cc(F)c(Cl)cc21 (stereo unspecified)
inactive: [1] | [3] | [8]
active: [2] 28.7 µM | [4] 13.1 µM | [5] 25.1 µM | [6] 20 µM | [7] 3.31 µM | [9] 12.6 µM

c1ccc2cc3c(ccc4ccccc43)cc2c1
active: [1] 4.82 µM | [4] 9.56 µM | [5] 15.4 µM | [6] 13.6 µM | [7] 1.66 µM | [8] 10.5 µM | [9] 17.8 µM
inactive: [2] | [3]

Cc1oc(-c2ccccc2)nc1CCOc1ccc(C[C@H](Nc2ccccc2C(=O)c2ccccc2)C(=O)O)cc1
active: [1] 31.9 µM | [4] 23.6 µM | [5] 29.4 µM | [6] 26.4 µM | [8] 30 µM
inactive: [2] | [3] | [9]

CCOC(=O)CC(O)(CC(=O)OCC)C(=O)OCC
not listed: [7]
inactive: all other assays above

CCCCCCCCC(=O)O
not listed: [7]
inactive: all other assays above

NC(=O)N(O)[C@@H]1C=C[C@H](Oc2cccc(Oc3ccc(F)cc3)c2)C1
active: [1] 85 µM | [3] 33 µM | [4] 84.1 µM | [5] 50 µM | [6] 42.7 µM | [8] 67.3 µM | [9] 82.1 µM
inactive: [2]

CN1CCC[C@H]1c1cccnc1
not listed: [7]
inactive: all other assays above

OCCC(F)(F)C(F)(F)C(F)(F)C(F)(F)C(F)(F)C(F)(F)F
not listed: [7]
inactive: all other assays above

CC(C)(C)c1ccc(O)c(C(C)(C)C)c1
active: [2] 0.00316 µM
inactive: all other assays above

O=C(OCCOCCOC(=O)c1ccccc1)c1ccccc1
active: [7] 50 µM
inactive: all other assays above

CCCCC(CC)COC(=O)CCCCC(=O)OCc1ccccc1 (stereo unspecified)
active: [7] 50 µM
inactive: all other assays above

CC(C)(C)CC(C)(C)c1ccc(O)c(-n2nc3ccccc3n2)c1
active: [1] 50 µM | [6] 77.6 µM
not listed: [7]
inactive: all other assays above

OCCC(F)(F)C(F)(F)C(F)(F)C(F)(F)C(F)(F)C(F)(F)C(F)(F)C(F)(F)F
inactive: all assays above

COc1ccc([N+](=O)[O-])cc1N
active: [7] 50 µM
inactive: all other assays above

CCCCOCCO
active: [7] 50 µM
inactive: all other assays above

CC[C@H](C)[C@@H](C(=O)O)n1sc2ccccc2c1=O
not listed: [7]
inactive: all other assays above

CC(C)CCCCCCOC(=O)CCCCC(=O)OCCCCCCC(C)C
active: [7] 50 µM
inactive: all other assays above

CCc1ccc(CCOc2ccc(CC3SC(=O)NC3=O)cc2)nc1 (stereo unspecified)
active: [3] 80.4 µM | [4] 50 µM | [5] 83.4 µM | [6] 78.7 µM | [7] 50 µM
inactive: [1] | [2] | [8] | [9]

C=C(C)C(=O)OCCC(F)(F)C(F)(F)C(F)(F)C(F)(F)C(F)(F)C(F)(F)F
active: [7] 10.2 µM
inactive: all other assays above

CCCOc1sc(C(=O)N2CCC(c3cc(CN)ccc3F)CC2)c(C)c1Br
not listed: [7]
inactive: all other assays above

CCC(C)(C)C1CCC(O)CC1 (stereo unspecified)
inactive: all assays above

CC#C[C@]1(O)CC[C@H]2[C@@H]3CCC4=CC(=O)CCC4=C3[C@@H](c3ccc(N(C)C)cc3)C[C@@]21C
inactive: [2] | [8]
active: [1] 4.54 µM | [3] 39.2 µM | [4] 86.2 µM | [5] 34.2 µM | [6] 33.4 µM | [7] 50 µM | [9] 3.33 µM

Oc1cccc(O)c1
inactive: [7]

Cc1cc(CCN2CCN(c3nsc4ccccc34)CC2)cc2c1NC(=O)CC2(C)C
active: [7] 7.65 µM
